We go through eight sequences from paper PMC7862700, “An all-to-all approach to the identification of sequence-specific readers for epigenetic DNA modifications on cytosine”.

What all share (assay): DAPPL (digital affinity profiling via proximity ligation, sequencing); 10 mM Tris-HCl pH 7.5, 50 mM NaCl, 1 mM DTT, 4% glycerol, room temperature, 30 min; GST-TFs on glutathione beads, 16-mer random dsDNA library, 0.1% formaldehyde crosslink after washing; high values mean tight binding
Holding throughout (details): protein: recombinant; tags: N-terminal GST; dsDNA, one strand shown

In one experiment the target is T1, ERF (Homo sapiens, UniProt P50548 1-548).
T1 sequence: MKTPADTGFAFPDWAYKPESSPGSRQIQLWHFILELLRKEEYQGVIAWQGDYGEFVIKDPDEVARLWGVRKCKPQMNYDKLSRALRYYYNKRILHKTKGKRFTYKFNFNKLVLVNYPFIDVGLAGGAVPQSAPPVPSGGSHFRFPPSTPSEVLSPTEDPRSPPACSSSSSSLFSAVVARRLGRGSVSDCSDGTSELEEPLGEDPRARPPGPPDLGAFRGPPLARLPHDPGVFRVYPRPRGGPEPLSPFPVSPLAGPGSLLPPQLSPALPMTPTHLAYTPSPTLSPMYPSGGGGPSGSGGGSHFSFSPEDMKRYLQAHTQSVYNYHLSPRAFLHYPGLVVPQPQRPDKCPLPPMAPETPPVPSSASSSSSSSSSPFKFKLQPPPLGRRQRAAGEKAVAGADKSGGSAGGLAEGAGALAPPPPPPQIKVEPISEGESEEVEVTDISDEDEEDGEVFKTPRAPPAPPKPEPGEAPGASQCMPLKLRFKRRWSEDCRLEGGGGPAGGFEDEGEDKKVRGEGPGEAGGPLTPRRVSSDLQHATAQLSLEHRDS
Summed up: (§1)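 Each value of binding signal is a hexamer's read frequency for a factor divided by the same hexamer's frequency in the tag-only sample. Barcoded, bead-captured GST fusions of human transcription factors made in yeast were pooled with that sample and incubated with 200 nmole of a random double-stranded 16-mer DNA library in Tris/NaCl/DTT/glycerol buffer at room temperature for 30 min. Washing, 0.1% formaldehyde crosslinking, proximity ligation, PCR and Illumina NextSeq500 sequencing followed.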

Another experiment has as its target T2, ETV3L (Homo sapiens, UniProt Q6ZN32 1-361).
T2 sequence: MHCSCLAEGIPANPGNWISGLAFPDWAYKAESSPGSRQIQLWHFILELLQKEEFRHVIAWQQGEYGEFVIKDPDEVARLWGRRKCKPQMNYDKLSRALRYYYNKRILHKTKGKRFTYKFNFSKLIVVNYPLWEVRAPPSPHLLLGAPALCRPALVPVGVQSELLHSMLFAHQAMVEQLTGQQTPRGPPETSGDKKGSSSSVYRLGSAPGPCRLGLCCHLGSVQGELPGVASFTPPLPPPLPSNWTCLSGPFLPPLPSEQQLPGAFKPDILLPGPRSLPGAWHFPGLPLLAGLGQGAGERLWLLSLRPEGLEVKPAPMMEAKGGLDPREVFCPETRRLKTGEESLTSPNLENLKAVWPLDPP
In outline: as §1

In the next experiment the target is T3, ETS2 (Homo sapiens, UniProt P15036 1-469).
T3 sequence: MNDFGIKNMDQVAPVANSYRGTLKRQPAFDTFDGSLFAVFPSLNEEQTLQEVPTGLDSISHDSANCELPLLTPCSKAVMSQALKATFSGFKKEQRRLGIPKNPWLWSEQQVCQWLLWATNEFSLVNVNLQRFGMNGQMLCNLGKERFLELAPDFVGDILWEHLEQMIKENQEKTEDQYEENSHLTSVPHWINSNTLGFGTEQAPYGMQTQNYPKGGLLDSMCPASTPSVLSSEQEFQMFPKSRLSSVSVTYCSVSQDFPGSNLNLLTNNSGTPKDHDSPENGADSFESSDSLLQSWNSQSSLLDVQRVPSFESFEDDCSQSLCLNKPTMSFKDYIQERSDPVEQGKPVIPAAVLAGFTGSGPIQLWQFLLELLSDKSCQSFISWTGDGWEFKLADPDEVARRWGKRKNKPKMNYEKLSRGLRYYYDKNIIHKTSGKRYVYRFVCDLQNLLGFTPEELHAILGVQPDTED
In outline: as §1

Another experiment deals with T4, SPDEF (Homo sapiens, UniProt O95238 1-335).
T4 sequence: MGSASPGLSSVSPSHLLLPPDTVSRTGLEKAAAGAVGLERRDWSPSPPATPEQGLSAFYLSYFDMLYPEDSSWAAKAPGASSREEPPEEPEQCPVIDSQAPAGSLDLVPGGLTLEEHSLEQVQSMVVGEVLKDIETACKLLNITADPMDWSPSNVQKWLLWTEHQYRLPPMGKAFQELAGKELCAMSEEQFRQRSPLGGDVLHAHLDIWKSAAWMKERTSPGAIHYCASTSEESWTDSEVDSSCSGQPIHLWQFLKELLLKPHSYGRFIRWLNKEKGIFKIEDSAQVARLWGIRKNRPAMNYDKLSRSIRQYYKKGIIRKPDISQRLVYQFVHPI
Summed up: as §1

For a further experiment, the target named is T5, ELF5 (Homo sapiens, UniProt Q9UKW6-2 1-255).
T5 sequence: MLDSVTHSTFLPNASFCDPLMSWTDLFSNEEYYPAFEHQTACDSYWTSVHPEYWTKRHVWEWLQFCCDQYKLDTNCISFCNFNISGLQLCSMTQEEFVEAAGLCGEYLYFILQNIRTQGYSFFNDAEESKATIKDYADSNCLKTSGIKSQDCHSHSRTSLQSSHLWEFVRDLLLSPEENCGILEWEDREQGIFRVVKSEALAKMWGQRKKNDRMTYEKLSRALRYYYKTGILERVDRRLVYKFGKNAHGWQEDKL
Summed up:
as §1

A further experiment deals with T6, ETV3 (Homo sapiens, UniProt P41162-2 1-143).
T6 sequence: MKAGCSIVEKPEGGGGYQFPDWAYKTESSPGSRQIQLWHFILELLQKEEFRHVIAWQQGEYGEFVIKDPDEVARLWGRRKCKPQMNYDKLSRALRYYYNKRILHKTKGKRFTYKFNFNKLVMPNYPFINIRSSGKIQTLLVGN
Summed up: as §1

In another experiment the target is ETV6 (Homo sapiens, UniProt P41212 1-452). Summed up: as §1
The next experiment concerns the target T7, ETV7 (Homo sapiens, UniProt Q9Y603 1-341).
T7 sequence: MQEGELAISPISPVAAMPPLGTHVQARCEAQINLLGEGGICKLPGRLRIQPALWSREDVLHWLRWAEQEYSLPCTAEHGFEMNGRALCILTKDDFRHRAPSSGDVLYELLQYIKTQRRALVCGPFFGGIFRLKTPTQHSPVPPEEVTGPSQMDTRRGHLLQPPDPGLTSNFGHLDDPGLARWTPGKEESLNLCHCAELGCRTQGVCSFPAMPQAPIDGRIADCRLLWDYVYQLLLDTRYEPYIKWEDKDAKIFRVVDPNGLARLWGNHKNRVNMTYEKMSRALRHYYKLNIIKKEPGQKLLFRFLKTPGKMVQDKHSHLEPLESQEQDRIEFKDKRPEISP
In outline:
as §1

ETV6, sequence (P41212 whole entry): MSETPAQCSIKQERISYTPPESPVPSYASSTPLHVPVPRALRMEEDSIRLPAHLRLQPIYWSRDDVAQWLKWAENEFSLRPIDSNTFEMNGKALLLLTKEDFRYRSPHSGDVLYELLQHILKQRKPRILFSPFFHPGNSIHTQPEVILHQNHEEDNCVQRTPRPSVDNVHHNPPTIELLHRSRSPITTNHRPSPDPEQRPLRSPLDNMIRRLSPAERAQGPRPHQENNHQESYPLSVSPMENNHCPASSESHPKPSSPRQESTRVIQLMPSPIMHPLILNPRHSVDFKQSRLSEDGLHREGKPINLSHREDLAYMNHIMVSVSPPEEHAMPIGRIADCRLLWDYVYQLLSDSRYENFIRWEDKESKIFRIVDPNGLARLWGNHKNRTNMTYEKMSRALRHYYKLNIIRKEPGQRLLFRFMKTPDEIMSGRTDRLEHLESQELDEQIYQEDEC

With TCGCCG, the binding signal is 1.38 fold enrichment (6-mer frequency, TF over GST control) with ERF; 1.25 fold enrichment (6-mer frequency, TF over GST control) with ETV3L; 1.26 fold enrichment (6-mer frequency, TF over GST control) with ETS2; 1.01 fold enrichment (6-mer frequency, TF over GST control) in the experiment with SPDEF; 1.15 fold enrichment (6-mer frequency, TF over GST control) with ELF5; 1.2 fold enrichment (6-mer frequency, TF over GST control) with ETV3. For the same sequence, the binding signal with ETV6 was 1.13 fold enrichment (6-mer frequency, TF over GST control).
Take CGAAAA: the binding signal was 1.17 fold enrichment (6-mer frequency, TF over GST control) in the experiment with ERF; 1.09 fold enrichment (6-mer frequency, TF over GST control) with ETV3L; 1.08 fold enrichment (6-mer frequency, TF over GST control) with ETS2; 1.02 fold enrichment (6-mer frequency, TF over GST control) with SPDEF; 1.17 fold enrichment (6-mer frequency, TF over GST control) with ETV7; 1.08 fold enrichment (6-mer frequency, TF over GST control) in the experiment with ETV6.
As for CACACG, the binding signal with ERF was 1.12 fold enrichment (6-mer frequency, TF over GST control); with ETV3L it was 1.21 fold enrichment (6-mer frequency, TF over GST control); with ETS2, 1.12 fold enrichment (6-mer frequency, TF over GST control); with SPDEF, 1.16 fold enrichment (6-mer frequency, TF over GST control); in the experiment with ELF5, 1.04 fold enrichment (6-mer frequency, TF over GST control); with ETV3 it was 1.1 fold enrichment (6-mer frequency, TF over GST control). For the same sequence, the binding signal in the experiment with ETV6 is 1.18 fold enrichment (6-mer frequency, TF over GST control).
As for GCACGA, the binding signal in the experiment with ERF is 1.13 fold enrichment (6-mer frequency, TF over GST control); in the experiment with ETV3L, 1 fold enrichment (6-mer frequency, TF over GST control); with ETS2, 1.03 fold enrichment (6-mer frequency, TF over GST control); with SPDEF, 1 fold enrichment (6-mer frequency, TF over GST control); in the experiment with ETV7 it was 1.19 fold enrichment (6-mer frequency, TF over GST control); in the experiment with ETV3 it was 1.1 fold enrichment (6-mer frequency, TF over GST control). Also, the binding signal in the experiment with ETV6 is 1.06 fold enrichment (6-mer frequency, TF over GST control).
Turning to CAACGC, the binding signal with ERF was 1.05 fold enrichment (6-mer frequency, TF over GST control); with ETV3L it was 1.07 fold enrichment (6-mer frequency, TF over GST control); with ETS2 it was 1.07 fold enrichment (6-mer frequency, TF over GST control); in the experiment with SPDEF, 1.08 fold enrichment (6-mer frequency, TF over GST control); with ETV7 it was 1.09 fold enrichment (6-mer frequency, TF over GST control); with ETV6 it was 1.03 fold enrichment (6-mer frequency, TF over GST control).
For ATCGTC, the binding signal was 1.13 fold enrichment (6-mer frequency, TF over GST control) with ERF; 1.09 fold enrichment (6-mer frequency, TF over GST control) with ETV3L; 1.05 fold enrichment (6-mer frequency, TF over GST control) with ETS2; 1.05 fold enrichment (6-mer frequency, TF over GST control) with SPDEF; 1.07 fold enrichment (6-mer frequency, TF over GST control) with ELF5; 1.06 fold enrichment (6-mer frequency, TF over GST control) with ETV3. The binding signal with ETV6 is 1.06 fold enrichment (6-mer frequency, TF over GST control).
On to AGCCCT, for which the binding signal was 1.11 fold enrichment (6-mer frequency, TF over GST control) with ERF; 1.12 fold enrichment (6-mer frequency, TF over GST control) in the experiment with ETV3L; 1.16 fold enrichment (6-mer frequency, TF over GST control) in the experiment with ETS2; 1.07 fold enrichment (6-mer frequency, TF over GST control) with SPDEF; 1.08 fold enrichment (6-mer frequency, TF over GST control) with ELF5; 1.15 fold enrichment (6-mer frequency, TF over GST control) with ETV3. The binding signal with ETV6 is 1.11 fold enrichment (6-mer frequency, TF over GST control).
As for GGATCC, the binding signal with ERF is 1.06 fold enrichment (6-mer frequency, TF over GST control); with ETV3L, 1.15 fold enrichment (6-mer frequency, TF over GST control); in the experiment with ETS2, 1.22 fold enrichment (6-mer frequency, TF over GST control); in the experiment with SPDEF, 2.07 fold enrichment (6-mer frequency, TF over GST control); with ELF5 it was 1.13 fold enrichment (6-mer frequency, TF over GST control); with ETV3, 1.13 fold enrichment (6-mer frequency, TF over GST control). Also, the binding signal in the experiment with ETV6 was 1.08 fold enrichment (6-mer frequency, TF over GST control).
